Laboratory results from publication PMC12136788.
Numbering of substitutions follows the chain as printed. Whole data set: some 24,000 sequences, median “enrichment r” near 0.99, cut for the highest 2% near 3.7. This excerpt belongs to a sample that is enriched for the highest values.

B1: 186301657_186302230_1024_CDS_ENSG00000090520_ENST00000265028|human|control|control (ssRNA)
RNA: GGGAGUUCUACAGUCCGACGAUCGGAAAUAUGUACCUUGUGACCAUCCAAGUGAGUAAUAUCCAUCUCAAAGCCAACCAGUGACUCAACUAAUGAGAUUGUCACAUUUGUGUACAAAUCAUCUCCUCUCCUUUCAAAUAUUGGCAACAGAGGAUUGAGCAUCA
B2: 12963335_12971236_673_CDS_ENSG00000085415_ENST00000262124|human|control|control (ssRNA)
RNA: GGGAGUUCUACAGUCCGACGAUCAUAUUCAAAAAUCUGAACCUUGGCCAUUGCGUUGGGGCUACUGUCAUCACUUCCUACGGCGAUCAUGGGGGAAUGAGCACGAGAGCUUGAAGGGUUCCAAGAAAUACAACUACAGCUUAGCAACAGAGGAUUGAGCAUCA
B3: chr1:154966221:154966222:+_ENSMUSG00000042751_ENSMUST00000043313|mus_mus|FALSE|FALSE (ssRNA)
RNA: GGGAGUUCUACAGUCCGACGAUCUGCAACUCGAAUGCAGUUUUUAUUGAGUUGACUUCCAUAAAGCAAAUCUCACUCUUAAAUUAGCAGAUAUGAUUUUUUAAAAAAUUAAAAAAAAAAAAGCUUCCUCCUCCCCAUUCCAACCAACAGAGGAUUGAGCAUCA
B4: chr16:67134085:67134086:+_ENSG00000067955_ENST00000412916|hu_hu|FALSE|FALSE (ssRNA)
RNA: GGGAGUUCUACAGUCCGACGAUCCUGAAUUGACUGUGUCAGUUUUUCACCCUUUAAAAUAAUGCCAUUUAAUGAUAAAAUACAUUUUUCAAAAAUUCAGAAAUGUAGUAACAUUUAAUAAAUGUGACCAUGAAAAAUAUUUGUCAACAGAGGAUUGAGCAUCA
B5: chr16:67134085:67134086:+_ENSG00000067955_ENST00000412916|hu_mus|FALSE|FALSE (ssRNA)
RNA: GGGAGUUCUACAGUCCGACGAUCGAAUUGACCAUGUCAGUUUUUAAAAUUUUCUAAAAUAAUGCCAUUUUAUGAUAAAAUACAUUUUUGCAAAAAUUCAGAAAUGUAGUAACAUUUAAUGAAUACGACCACGGAAAGUAUUGUCAACAGAGGAUUGAGCAUCA
B6: chr5:6374476:6374477:-_ENSG00000133398_ENST00000255764|hu_mus|FALSE|FALSE (ssRNA)
RNA: GGGAGUUCUACAGUCCGACGAUCUAGGCUUUUAAAUUUCUUCAUUGUGUCGAUCUUGCCCUUGACUUGCUCGUUUUUAGCUAGAGCCCUCUCCAGGCAUUCUUUGGUGUAGAGCUGGGGAUUCCGACCUUGAUCAAUGUAUUCCAACAGAGGAUUGAGCAUCA
B7: 117884203_117884323_1758_3pUTR_ENSG00000047932_ENST00000052569|human|control|control (ssRNA)
RNA: GGGAGUUCUACAGUCCGACGAUCAAAUUGCUUUACAUGCAAUAGCUAAUUAUGGUCUACCACAGAAAACAGGGUGUUUUAUGCAUUGAGAAUUGUUCACAUGAAGCCCUGAGGUACCCGCCUUUCAUUUAGGCAACAAACAGCCAACAGAGGAUUGAGCAUCA
B8: 48376308_48376428_337_CDS_ENSMUSG00000031558_ENSMUST00000170109|mouse|control|control (ssRNA)
RNA: GGGAGUUCUACAGUCCGACGAUCGGGCACACUGCGCAGUGCCAGCCCAUGACAGUCCACCGUGCUGCCUGAACAGGAGCACUGGGCCGGGCACGCCUGCGGCGCCACCUUGUUCAAGAUCGACAACACUAACCCCAGCGAUAGCAACAGAGGAUUGAGCAUCA
B9: chr1:60041781:60041782:+_ENSMUSG00000041040_ENSMUST00000036540|mus_hu|FALSE|FALSE (ssRNA)
RNA: GGGAGUUCUACAGUCCGACGAUCAAGUUUACAAUAGUAAAGUAAAUGCAGUAGUGGCAAAUUUUCUUUUAUUUUCCUUCACAAAAGAAAAUCUUUAUAACCCAGUCCUAGUCUUGGACAUAGUGAAAGCUAUAAAUUCUGACUCAACAGAGGAUUGAGCAUCA
B10: chr5:92873050:92873051:-_ENSMUSG00000029426_ENSMUST00000031377|mus_hu|motif|central (ssRNA)
RNA: GGGAGUUCUACAGUCCGACGAUCCAGCACCCAACAACAACAAAAUUACUAUACAAGGGUUUAUUAAAUACUUGCGGGACACAUAAAAGAACAAUUUCAGAGCCCACAUGAUUUUAUAAAGCUUAAUGGCCAGCCAUGUCAGCCCAACAGAGGAUUGAGCAUCA
B11: chr5:40767622:40767623:-_ENSG00000132356_ENST00000397128|hu_mus|hu_hu_hu_mus_False|38_48 (ssRNA)
RNA: GGGAGUUCUACAGUCCGACGAUCAUCUUUUAUUGCGGCCCUCUUCAUGGGAUCCACCUGCAGCAUAUGUUUCAAAAGGCUGAUUACAGAAGGAUUUAAAUAUUGAGGGGUAUAAAAGAUCCCAUCACAUAUCUUCUUAAAAAGCAACAGAGGAUUGAGCAUCA
B12: 57609423_57609543_1342_3pUTR_ENSG00000101166_ENST00000355937|human|control|control (ssRNA)
RNA: GGGAGUUCUACAGUCCGACGAUCACUAAGUUACAAAACUUGGGCAAAUCAAUACAGUACUCUUUUAUAAUGAAACCAUACUUUUGUUGGAGUCAUGUUACUUUAGUGAUAAUUUUCACUCCAAAAAUAUUUAAGUACCAAAUCCAACAGAGGAUUGAGCAUCA
B13: chr16:57153313:57153314:+_ENSMUSG00000022752_ENSMUST00000166897|mus_mus|FALSE|FALSE (ssRNA)
RNA: GGGAGUUCUACAGUCCGACGAUCCAAAAAAAAUUAAAAAGGAUUAAUUGAAUACAAAAGAAGUAUAUUUUACAGCACUUACUAUGUUAAAAACUAACAUACUAUAAAAUACUCACAUAUUAUACAAACAGCUAUAAAAAAACACAACAGAGGAUUGAGCAUCA
B14: chr8:13147844:13147845:+_ENSMUSG00000031446_ENSMUST00000016680|mus_mus|FALSE|FALSE (ssRNA)
RNA: GGGAGUUCUACAGUCCGACGAUCAAUAUUAACAAUUUGUAGACACAAUGAACUUAAAAAUAAGAAGUAGAAAUAGAAAUCUAUUUGGUCUUUCAGAGACCACAUCAUAGAACUCAUAAAUGAAAAUGUACAAAUAUAGAAAUGCAACAGAGGAUUGAGCAUCA
B15: chr4:154931852:154931853:+_ENSMUSG00000029064_ENSMUST00000030940|mus_mus|FALSE|FALSE (ssRNA)
RNA: GGGAGUUCUACAGUCCGACGAUCUUUUAUUGUAGUAUUUCCUUUUAAAAUUGGACCAACCCAAAACAAAAUGAAACCAAAAAAACAAAAACAAAACAAAAUAACAAAAUAAACCAAAAACAAUGGCCCCAGAAAAAAUGCACACAACAGAGGAUUGAGCAUCA
B16: chr16:57153313:57153314:+_ENSMUSG00000022752_ENSMUST00000166897|mus_mus|motif|central (ssRNA)
RNA: B13 RNA with U82G, A83G
B17: chr5:92873050:92873051:-_ENSMUSG00000029426_ENSMUST00000031377|mus_hu|FALSE|FALSE (ssRNA)
RNA: B10 RNA with G75U, G76A
B18: chr7:126859785:126859786:-_ENSMUSG00000030942_ENSMUST00000033236|mus_hu|FALSE|FALSE (ssRNA)
RNA: GGGAGUUCUACAGUCCGACGAUCUAUAUUACACACAAAUGUUAAAAAAAAAAAAAAAAAACAGACAUAAACAAGAAAAUCACAAAAGUACAAAAACUUCACUAAACAAUUCACUUCUAACCUACAUGAUCCACAUUUUUGCAACAACAGAGGAUUGAGCAUCA
B19: chr14:102516957:102516958:+_ENSG00000197102_ENST00000360184|hu_hu|FALSE|FALSE (ssRNA)
RNA: GGGAGUUCUACAGUCCGACGAUCAGCUCAGACCUUCCAAAUAUUUUAAAAAUGAAUAAAUGUUAAAUACCAACUUUCACUAUUACAGAAAGGGGCAGCUAGAAAAGUUUACUCUGUGCACAAGACUGCGACACCCCGCUCGUACAACAGAGGAUUGAGCAUCA
B20: chr15:63448706:63448707:-_ENSG00000185088_ENST00000411926|hu_hu|FALSE|FALSE (ssRNA)
RNA: GGGAGUUCUACAGUCCGACGAUCUGAUCUUGUAGCAACCUGGACAUUUUACAUCCAUAAAGUAAGAAUUUGGACUUUGUACUAGGCGUUUCUUUUUAUGUUUUUUCUUUUCCUCUUCCAAGGACGGAUGUAGUAAAUCUCUAGCAACAGAGGAUUGAGCAUCA
B21: chr15:51674161:51674162:-_ENSMUSG00000022312_ENSMUST00000022925|mus_mus|motif|central (ssRNA)
RNA: GGGAGUUCUACAGUCCGACGAUCCUGAACAACCUCAGUGCCUUGUCCUUCUUCUUGAUAAUGUUUGAUUAUCUUUAAUACGGCCAGGCCGUCGAUCUGCACCUGCUUCACGGCCGAAUCUCCGGAGCCGCCUUUGCCUUUGCCCAACAGAGGAUUGAGCAUCA
B22: 109540647_109541272_703_CDS_ENSG00000076248_ENST00000242576|human|control|control (ssRNA)
RNA: GGGAGUUCUACAGUCCGACGAUCACGAACCGUGAGGACAGCGUUGAGAAGGAGAACACCUUGCUUGGCCCACCCAGAUAAAUCUCCAUGGCCAGGAUGAACAAAAUCCUCUAUGUCUGUAGACAACUCUUUAUAAAUGUUCUCCAACAGAGGAUUGAGCAUCA

Target: T1, UNK ZnF1-3 (human, UniProt Q9C0B0 31-174)
T1 sequence: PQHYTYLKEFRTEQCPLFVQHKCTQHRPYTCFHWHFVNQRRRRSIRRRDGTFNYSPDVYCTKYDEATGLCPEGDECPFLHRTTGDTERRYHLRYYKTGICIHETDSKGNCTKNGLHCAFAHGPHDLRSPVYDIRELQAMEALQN
Assay: nsRBNS (natural sequence RNA bind-n-seq); RBNS binding buffer (assumed for nsRBNS): 25 mM Tris pH 7.5, 150 mM KCl, 3 mM MgCl2, 0.01% Triton X-100, 500 ug/ml BSA, 20 U/ml SUPERase-In, 4 C; UNK is unkempt and MSI1 is Musashi-1; names of the RNAs are library labels; protein concentration not given here; high values mean tight binding

Binder	binding signal [enrichment R]
B1	0.986
B2	2.14
B3	3.32
B4	0.889
B5	4.09
B6	0.465
B7	1.15
B8	0.634
B9	0.593
B10	4.28
B11	1.64
B12	0.487
B13	11.1
B14	3.41
B15	3.7
B16	3.65
B17	3.35
B18	10.5
B19	3.32
B20	0.655
B21	0.51
B22	1.34
